In the supplement of paper PMC12494721:
Counter-ions that a name gives are not always drawn.

Key:
Conditions in all cases: incubation time: 27 h, anaerobic, 37 °C;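 for the amine columns active = adjusted P below 0.05 in both replicates with a change the same way and a mean fold change under 0.8 or over 1.25; inactive = the rest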
[1] = tested on: Clostridium sporogenes DSM 1664; test: growth (OD595) fold change vs plate DMSO controls (fold change (ratio)); higher = more growth
Summary of the method: (§1)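 The 96-well mGAM cultures had been kept anaerobic for 27 h at 37 °C before being shaken and read at 595 nm. Blank subtraction, compound background correction with 20 µM compound solutions in water, and a calibration factor of 5 turned the readings into OD. Growth is given as the fold change versus the median of plate DMSO controls. Fold changes above 1.5 were set to NA, and the values are means of 2 biological replicates.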

Escherichia coli IAI1 [2] = test: as above
Summary of the method: as §1

[3] = tested on: Klebsiella aerogenes DSM 30053; test: as above
Summary of the method: as §1

[4] = tested on: Ruminococcus gnavus DSM 108212; test: as above
Summary of the method: as §1

[5] = tested on: Klebsiella aerogenes DSM 30053; test: fold change of Histamine concentration vs plate DMSO controls (fold change (ratio)); higher = more amine produced, active = hit call of the paper (significant change in both replicates, either direction)
Summary of the method: (§2)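 Anaerobic mGAM cultures of four gut bacterial strains were grown at 37 °C for 27 h in 80 µL wells, starting at OD 0.1 before 1:1 dilution. Compounds were at 20 µM final (sweeteners 50 µM). Whole cultures were extracted with cold acetonitrile/methanol containing 0.1% formic acid and centrifuged. Amines were quantified by LC–triple-quadrupole MS (dynamic MRM) against external calibration curves and drift-corrected within batch. Each value is the fold change versus plate DMSO controls, averaged over 2 biological replicates.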

[6] = tested on: Clostridium sporogenes DSM 1664; test: fold change of Tryptamine concentration vs plate DMSO controls (fold change (ratio)); higher = more amine produced, active = hit call of the paper (significant change in both replicates, either direction)
Summary of the method: as §2

[7] = tested on: Ruminococcus gnavus DSM 108212; test: as above
Summary of the method: as §2

Escherichia coli IAI1 [8] = test: fold change of Putrescine concentration vs plate DMSO controls (fold change (ratio)); higher = more amine produced, active = hit call of the paper (significant change in both replicates, either direction)
Summary of the method: as §2

[9] = tested on: Klebsiella aerogenes DSM 30053; test: as above
Summary of the method: as §2

Escherichia coli IAI1 [10] = test: fold change of Cadaverine concentration vs plate DMSO controls (fold change (ratio)); higher = more amine produced, active = hit call of the paper (significant change in both replicates, either direction)
Summary of the method: as §2

[11] = tested on: Klebsiella aerogenes DSM 30053; test: as above
Summary of the method: as §2

[12] = tested on: Ruminococcus gnavus DSM 108212; test: fold change of 2-Phenylethylamine concentration vs plate DMSO controls (fold change (ratio)); higher = more amine produced, active = hit call of the paper (significant change in both replicates, either direction)
Summary of the method: as §2

SMILES | growth [1] | growth (Escherichia coli IAI1 [2]) | growth [3] | growth [4] | fold change of Histamine concentration [5] | fold change of Tryptamine concentration [6] | fold change of Tryptamine concentration [7] | fold change of Putrescine concentration (Escherichia coli IAI1 [8]) | fold change of Putrescine concentration [9] | fold change of Cadaverine concentration (Escherichia coli IAI1 [10]) | fold change of Cadaverine concentration [11] | fold change of 2-Phenylethylamine concentration [12]
Cc1cc(C(C)(C)C)cc(C)c1CC1=NCCN1 [Xylometazoline hydrochloride] (20 µM) | 0.986 | 1.01 | 1.01 | 1.1 | 0.982 (inactive) | 1.01 (inactive) | 1.01 (inactive) | 0.986 (inactive) | 0.966 (inactive) | 0.968 (inactive) | 1 (inactive) | 0.998 (inactive)
CC1=C(/C=C/C(C)=C/C=C/C(C)=C\C(=O)O)C(C)(C)CCC1 [Isotretinoin] (20 µM) | 0.96 | 0.987 | 1.02 | 1.02 | 0.996 (inactive) | 0.977 (inactive) | 1.04 (inactive) | 1.01 (inactive) | 1.02 (inactive) | 0.97 (inactive) | 0.991 (inactive) | 1.05 (inactive)
C[N+]1(C)CCC(OC(=O)C(O)(c2ccccc2)C2CCCC2)C1 (stereo not drawn) [Glycopyrrolate bromide] (20 µM) | 0.836 | 1.03 | 1.01 | 0.959 | 1 (inactive) | 1.01 (inactive) | 0.994 (inactive) | 1.08 (inactive) | 1 (inactive) | 1.01 (inactive) | 1.01 (inactive) | 1.02 (inactive)
CCNC(=O)CCC/C=C\C[C@@H]1[C@@H](/C=C/[C@@H](O)CCc2ccccc2)[C@H](O)C[C@@H]1O [Bimatoprost] (20 µM) | 1.07 | 1.06 | 1.02 | 1 | 1.05 (inactive) | 1.02 (inactive) | 0.954 (inactive) | 1.02 (inactive) | 1.03 (inactive) | 1.04 (inactive) | 0.997 (inactive) | 0.919 (inactive)
O=S(=O)(c1cccc2cnccc12)N1CCCNCC1 [Fasudil Hydrochloride] (20 µM) | 1.22 | 0.981 | 0.977 | 0.969 | 1.05 (inactive) | 0.964 (inactive) | 1.01 (inactive) | 1.01 (inactive) | 1.03 (inactive) | 1.03 (inactive) | 1.01 (inactive) | 0.942 (inactive)
O=C(O)Cc1ccccc1Nc1c(Cl)cccc1Cl [Diclofenac sodium] (20 µM) | 0.954 | 0.984 | 0.986 | 1.03 | 1.06 (inactive) | 0.699 (active) | 0.988 (inactive) | 1.02 (inactive) | 1 (inactive) | 1.01 (inactive) | 1 (inactive) | 0.989 (inactive)
C[C@H](CCc1ccccc1)NC[C@H](O)c1ccc(O)c(C(N)=O)c1 [Dilevalol] (20 µM) | 1.02 | 0.978 | 1.11 | 1.1 | 0.929 (inactive) | 1.04 (inactive) | 0.98 (inactive) | 1.02 (inactive) | 1.01 (inactive) | 0.974 (inactive) | 1.01 (inactive) | 1.01 (inactive)
CNCC[C@@H](Oc1ccccc1C)c1ccccc1 [Tomoxetine hydrochloride] (20 µM) | 1.11 | 1.01 | 0.98 | 1.1 | 0.978 (inactive) | 1.1 (inactive) | 1 (inactive) | 0.969 (inactive) | 0.968 (inactive) | 0.989 (inactive) | 1 (inactive) | 1.05 (inactive)
CCCCCN(CCCCC)C(=O)C(CCC(=O)O)NC(=O)c1ccc(Cl)c(Cl)c1 (stereo not drawn) [Lorglumide sodium salt] (20 µM) | 0.981 | 1.02 | 1.02 | 1.01 | 0.987 (inactive) | 0.763 (active) | 0.94 (inactive) | 1.07 (inactive) | 1.01 (inactive) | 1.03 (inactive) | 1.01 (inactive) | 0.919 (inactive)
CCCCNc1ccc(C(=O)OCCOCCOCCOCCOCCOCCOCCOCCOCCOC)cc1 [Benzonatate] (20 µM) | 0.953 | 1.03 | 1.04 | 0.922 | 0.929 (inactive) | 0.96 (inactive) | 0.971 (inactive) | 1 (inactive) | 0.995 (inactive) | 1.04 (inactive) | 1.01 (inactive) | 0.936 (inactive)
C=CCSCC1Nc2cc(Cl)c(S(N)(=O)=O)cc2S(=O)(=O)N1 (stereo not drawn) [Althiazide] (20 µM) | 1.06 | 1.11 | 1.01 | 1.02 | 0.981 (inactive) | 1.03 (inactive) | 1.24 (inactive) | 1.21 (inactive) | 1.03 (inactive) | 1.06 (inactive) | 1.12 (inactive) | 1.66 (active)
CCOC(=O)[C@H](CCc1ccccc1)N[C@@H](C)C(=O)N1Cc2ccccc2C[C@H]1C(=O)O [Quinapril hydrochloride] (20 µM) | 1.03 | 1.02 | 0.996 | 0.99 | 1.06 (inactive) | 1.07 (inactive) | 1.03 (inactive) | 1.09 (inactive) | 1.04 (inactive) | 0.999 (inactive) | 1.01 (inactive) | 1.03 (inactive)
OCCN(CCO)c1nc(N2CCCCC2)c2nc(N(CCO)CCO)nc(N3CCCCC3)c2n1 [Dipyridamole] (20 µM) | 0.986 | 1.03 | 0.521 | 0.969 | 0.47 (inactive) | 0.971 (inactive) | 1 (inactive) | 1.03 (inactive) | 0.51 (inactive) | 1 (inactive) | 0.5 (inactive) | 0.994 (inactive)
CN1CCN(C(c2ccccc2)c2ccc(Cl)cc2)CC1 (stereo not drawn) [Chlorcyclizine hydrochloride] (20 µM) | 1.15 | 1.16 | 0.997 | 0.999 | 1.09 (inactive) | 0.979 (inactive) | 0.89 (inactive) | 1.14 (inactive) | 1 (inactive) | 0.889 (inactive) | 0.981 (inactive) | 0.919 (inactive)
C[N+](C)(C)C[C@H](O)CC(=O)[O-] [Levocarnitine] (20 µM) | 0.997 | 1 | 0.994 | 0.966 | 1.04 (inactive) | 0.955 (inactive) | 1.07 (inactive) | 1.02 (inactive) | 1.03 (inactive) | 0.929 (inactive) | 1.09 (inactive) | 1.22 (inactive)
CC(=O)N(CC(O)CN(C(C)=O)c1c(I)c(C(=O)NCC(O)CO)c(I)c(C(=O)NCC(O)CO)c1I)c1c(I)c(C(=O)NCC(O)CO)c(I)c(C(=O)NCC(O)CO)c1I (stereo not drawn) [Iodixanol] (20 µM) | 0.85 | 0.989 | 1.03 | 1.01 | 0.962 (inactive) | 1.02 (inactive) | 0.886 (inactive) | 1.04 (inactive) | 1 (inactive) | 0.988 (inactive) | 0.991 (inactive) | 0.815 (inactive)
CC[C@H]1OC(=O)[C@H](C)[C@@H](O[C@H]2C[C@@](C)(OC)[C@@H](O)[C@H](C)O2)[C@H](C)[C@@H](O[C@@H]2O[C@H](C)C[C@H](N(C)C)[C@H]2O)[C@](C)(O)C[C@@H](C)[C@@H]2N[C@@H](COCCOC)O[C@H]([C@H]2C)[C@]1(C)O [Dirithromycin] (20 µM) | 0.228 | 0.961 | 0.964 | 0.419 | 0.987 (inactive) | 0.0683 (active) | 0.134 (active) | 0.956 (inactive) | 0.991 (inactive) | 0.998 (inactive) | 1.01 (inactive) | 0.146 (active)
O=C(O)CN(CCN(CC(=O)O)CC(=O)O)CCN(CC(=O)O)CC(=O)O [Pentetic acid] (20 µM) | 1.27 | 1.04 | 1.04 | 1.05 | 1.08 (inactive) | 1.02 (inactive) | 1.01 (inactive) | 0.998 (inactive) | 1.02 (inactive) | 0.992 (inactive) | 0.989 (inactive) | 0.997 (inactive)
CCCCCCNC(=O)n1cc(F)c(=O)[nH]c1=O [Carmofur] (20 µM) | 0.985 | 0.886 | 0.963 | 0.862 | 0.726 (active) | 0.872 (inactive) | 0.983 (inactive) | 0.508 (active) | 0.936 (inactive) | 0.91 (inactive) | 0.974 (inactive) | 1.01 (inactive)
CC(C)NCC(O)c1cc(O)cc(O)c1 (stereo not drawn) [Metaproterenol sulfate] (20 µM) | 0.982 | 1.03 | 1.02 | 1.17 | 0.981 (inactive) | 1.03 (inactive) | 0.957 (inactive) | 1.03 (inactive) | 0.979 (inactive) | 0.974 (inactive) | 0.992 (inactive) | 0.938 (inactive)
CCc1nn(CCCN2CCN(c3cccc(Cl)c3)CC2)c(=O)n1CCOc1ccccc1 [Nefazodone hydrochloride] (20 µM) | 1.05 | 1.01 | 1.17 | 0.822 | 0.853 (inactive) | 0.922 (inactive) | 0.793 (active) | 0.996 (inactive) | 0.996 (inactive) | 1.03 (inactive) | 1.03 (inactive) | 0.824 (inactive)
C[C@H]1O[C@H](O[C@H]2[C@H](O)[C@@H](O)[C@@H](O[C@@H]([C@H](O)[C@@H](O)C=O)[C@H](O)CO)O[C@@H]2CO)[C@H](O)[C@@H](O)[C@@H]1N[C@H]1C=C(CO)[C@@H](O)[C@H](O)[C@H]1O [Acarbose] (20 µM) | 0.918 | 1.03 | 1.04 | 1.05 | 1.15 (inactive) | 1.02 (inactive) | 0.997 (inactive) | 0.948 (inactive) | 1.07 (inactive) | 1.12 (inactive) | 0.996 (inactive) | 0.978 (inactive)
Cc1c(N)c(=O)n(-c2ccccc2)n1C [Ampyrone] (20 µM) | 1.01 | 0.995 | 0.983 | 0.854 | 0.947 (inactive) | 1.07 (inactive) | 0.901 (inactive) | 0.975 (inactive) | 0.992 (inactive) | 1.03 (inactive) | 1.01 (inactive) | 0.926 (inactive)
CN(C)C(=O)C(CCN1CCC(O)(c2ccc(Cl)cc2)CC1)(c1ccccc1)c1ccccc1 [Loperamide hydrochloride] (20 µM) | 1.1 | 1.04 | 1.05 | 0.853 | 0.935 (inactive) | 0.976 (inactive) | 0.949 (inactive) | 1 (inactive) | 0.963 (inactive) | 1.02 (inactive) | 1.02 (inactive) | 0.915 (inactive)
